SMILES strings stand for the structures. Values without a mark were called inactive. Calls come from the whole dose curve; as a rule, active = well fitted curve in the direction sought with a large enough effect; inactive = no such curve, though single readings can be large or run the other way. Where a SMILES comes first, the peptide text is derived from it. [ ]: non-standard residue; d: D form. Orn = NCCC[C@H](N)C(=O)O

The assay in a line: qHTS profiling of inhibitors of Plasmodium falciparum (3D7) proliferation (acoustic dispense). Particulars: P. falciparum 3D7 in erythrocytes, SYBR Green, 72 h; series mostly up to 49.8 µM; activity change: at the top concentration. From the text:
Plasmodium falciparum is a virulent malarial parasite that kills 1-2 million people worldwide each year. Transmitted by mosquitoes, the sporozoite form of the parasite enters the blood stream to infect hepatocytes, where they become merozoites that infect red blood cells (erythrocytes). Within erythrocytes, merozoites begin a […] cycle of growth and division, after which the parasite is released to infect new red blood cells. Gametocytes, which form within erythrocytes as well, circulate in the bloodstream and are ingested by the mosquito, thereby completing the life cycle. To profile malarial isolates for differential chemical responses and to identify inhibitors of malarial growth, an assay that measures P. falciparum growth and replication within erythrocytes was employed. This assay uses a DNA binding fluorescent dye (SYBR Green) to detect parasite DNA following cell lysis. Because mature erythrocytes lack DNA, only Plasmodium-derived DNA is detected.
The SYBR Green viability assay was adapted from a method described previously (Plouffe et al., 2008). For screening 3 ul culture medium was dispensed into 1536 well black clear bottom plates (Aurora Biotechnologies) using a Multidrop Combi (Thermo Fisher Scientific Inc.), 23 nL of compounds in DMSO were added by an acoustic dispenser (EDC Biosystems), and 5 ul of erythrocytes infected with P. falciparum (0.3% parasitemia, 2.5% hematocrit final concentration) were added. The plates were incubated at 37 C in a humidified incubator in 5% CO2 for 72 h, and 2 ul lysis buffer (20 mM Tris HCl, 10 mM EDTA, 0.16% saponin, 1.6% triton X, 10X SYBR Green I supplied as 10,000X […] by Invitrogen) was added to each well. The plates were mixed for 25 sec with gentle shaking and incubated overnight at room temperature in the dark. The following morning, fluorescence intensity at 485(14) nm excitation and 535(25) nm emission wavelengths was measured on an EnVision (Perkin Elmer) plate reader. Plate reads were normalized relative to the control inhibitor (0.29 uM artemisinin) and vehicle (DMSO) wells present on each plate and then corrected by an algorithm using vehicle-only control plates at the beginning and end of the compound plate stack.
On the technique in general: In qHTS, concentration-response curves come from the screen itself.
Consider `CC(C)N=C(N)N=C(N)Nc1ccc(Cl)cc1`, for which the “activity change” value is 0.148%. Consider `C=CCn1c(=O)c2cnc(Nc3ccc(N4CCN(C)CC4)cc3)nc2n1-c1cccc(C(C)(C)O)n1`, for which the “activity change” value was -0.259%. The result for `C[C@H]1[C@@H](OC(=O)CCC(=O)O)O[C@@H]2O[C@@]3(C)CC[C@@H]4[C@H](C)CC[C@@H]1[C@@]24OO3` reads 0.0623%; that for `COc1cc2c(Oc3ccc(NC(=O)C4(C(=O)Nc5ccc(F)cc5)CC4)cc3F)ccnc2cc1OCCCN1CCOCC1`, 6.54%.

For `CC(C)C[C@H](NC(=O)[C@H](CCc1ccccc1)NC(=O)CN1CCOCC1)C(=O)N[C@@H](Cc1ccccc1)C(=O)N[C@@H](CC(C)C)C(=O)[C@@]1(C)CO1`, the “activity change” value was 0.444%.

Take `Nc1ccc(-c2ccc3ncc4ccc(=O)n(-c5cccc(C(F)(F)F)c5)c4c3c2)cn1`: the “activity change” value is -7.03%.

On to `CC[C@H]1OC(=O)[C@H](C)[C@@H](O[C@H]2C[C@@](C)(OC)[C@@H](O)[C@H](C)O2)[C@H](C)[C@@H](O[C@@H]2O[C@H](C)C[C@H](N(C)C)[C@@H]2O)[C@](C)(O)C[C@@H](C)CN(C)[C@H](C)[C@@H](O)[C@]1(C)O`, for which the “activity change” value was 5.16%. With `CN(C)c1ccc(C(=C2C=CC(=[N+](C)C)C=C2)c2ccc(N(C)C)cc2)cc1`, the “activity change” value is 107%.

In the case of `NC1CCC(Nc2nc(Nc3ccc(C(=O)N4CCCCC4)cc3)c3ncn(-c4cccc(F)c4)c3n2)CC1` (stereo not given), the “activity change” value was -1.28%. As for `COC1=C2C[C@@H](C)C[C@H](OC)[C@@H](O)[C@@H](C)C=C(C)[C@H](OC(N)=O)[C@@H](OC)C=CC=C(C)C(=O)NC(=CC1=O)C2=O`, the “activity change” value was -1.59%. Then `COc1ccc(-c2nc(N3CCOCC3)c3sc(CN(C)c4ncc(C(=O)NO)cn4)cc3n2)cn1`, with 1.59%; and `OB1OCc2cc(F)ccc21`, with 5.24%. As to `CCC(C=C[C@@H]1OC(=O)C=C[C@H]1C)=C[C@H](C)CC=CC(C)=C[C@@H](C)C(=O)[C@@H](C)[C@H](O)[C@@H](C)CC(C)=CC(=O)O`, the activity change was 22.5% [at 1.88 µM]. Then `C=C[C@@H]1CN2CC[C@@H]1C[C@H]2[C@H](O)c1ccnc2ccc(OC)cc12`, with 0.819%; and `CC(C)C[C@@H]1NC(=O)[C@H](CCCN)NC(=O)[C@H](C(C)C)NC(=O)[C@@H]2CCCN2C(=O)[C@@H](Cc2ccccc2)NC(=O)[C@H](CC(C)C)NC(=O)[C@H](CCCN)NC(=O)[C@H](C(C)C)NC(=O)[C@@H]2CCCN2C(=O)[C@@H](Cc2ccccc2)NC1=O` (cyclo(V[Orn]L[dF]PV[Orn]L[dF]P)), with 1.28%. The result for `Cn1c(=O)n(-c2ccc(C(C)(C)C#N)cc2)c2c3cc(-c4cnc5ccccc5c4)ccc3ncc21` reads 0.256%. Take `CC[C@@]1(O)C[C@H](O[C@H]2C[C@H](N(C)C)[C@H](O[C@H]3C[C@H](O)[C@H](O[C@H]4CCC(=O)[C@H](C)O4)[C@H](C)O3)[C@H](C)O2)c2c(cc3c(c2O)C(=O)c2c(O)cccc2C3=O)[C@@H]1C(=O)OC`: the “activity change” value is -2.95%. As for `CCCCN(CCCC)CC(O)c1cc(Cl)cc2c1-c1ccc(Cl)cc1C2=Cc1ccc(Cl)cc1` (stereo not given), the “activity change” value was -1.15%.

As to `CC(=NNC(=S)N1CCC1)c1ccccn1`, the “activity change” value was -1.01%. For the compound `Cc1cn[nH]c1`, the “activity change” value was 0.616%. Then `CO[C@H]1O[C@@H]2O[C@@]3(C)CC[C@@H]4[C@@H](C)CC[C@@H]([C@H]1C)[C@@]24OO3`, with -0.464%. Consider `C[C@H]1c2cccc(O)c2C(O)=C2C(=O)[C@]3(O)C(O)=C(C(N)=O)C(=O)[C@@H](N(C)C)[C@@H]3[C@@H](O)[C@@H]21`, for which the “activity change” value was -0.335%. With `O=C(Nc1cn[nH]c1-c1nc2ccc(CN3CCOCC3)cc2[nH]1)NC1CC1`, the “activity change” value is 2.4%. With `CC(C)[C@H](C(=O)Nc1ccc(C(=O)NO)cc1)c1ccccc1`, the “activity change” value is -0.681%.

In the case of `CS(=O)(=O)CCNCc1ccc(-c2ccc3ncnc(Nc4ccc(OCc5cccc(F)c5)c(Cl)c4)c3c2)o1`, the “activity change” value was 29.8%. Then `CCCCCCOC(=O)C1(O)CC2OC1(C)n1c3ccccc3c3c4c(c5c6ccccc6n2c5c31)C(=O)NC4` (stereo not given), with 34.6% [at 1.88 µM]; and `CO[C@@H]1C(N(C)C(=O)c2ccccc2)C[C@H]2O[C@]1(C)n1c3ccccc3c3c4c(c5c6ccccc6n2c5c31)C(=O)NC4=O` (stereo not given in full), with 13.6%; and `C1CCC(C(CC2CCCCN2)C2CCCCC2)CC1` (stereo not given), with 0.0017%. The result for `CCN[C@H]1C[C@H](C)S(=O)(=O)c2sc(S(N)(=O)=O)cc21` reads -1.4%; that for `CN[C@@H](C)C(=O)N[C@H]1CCCC[C@H]2CC[C@@H](C(=O)N[C@@H](c3ccccc3)c3cn(CCCCc4ccc(CCCCn5cc([C@@H](NC(=O)[C@@H]6CC[C@@H]7CCCC[C@H](NC(=O)[C@H](C)NC)C(=O)N76)c6ccccc6)nn5)cc4)nn3)N2C1=O`, 0.436%. With `CC[C@@]1([C@@H]2O[C@@H]([C@H]3O[C@@](O)(CO)[C@H](C)C[C@H]3C)C[C@H]2C)CC[C@H]([C@]2(C)CC[C@]3(C[C@H](O)[C@@H](C)[C@@H]([C@@H](C)[C@@H](OC)[C@H](C)C(=O)O)O3)O2)O1`, the “activity change” value is -0.944% [at 23.2 µM]. Then `C#Cc1cccc(Nc2ncnc3cc(OC)c(OCCCCCCC(=O)NO)cc23)c1`, with -0.748%.

`CN(C)c1ccc2nc3ccc(=[N+](C)C)cc-3sc2c1`: the “activity change” value is 26%.

Consider `COc1cc(NCc2ccc3nc(N)nc(N)c3c2C)cc(OC)c1OC`, for which the “activity change” value was -3.73%. Then `CC[C@]1(O)C[C@H]2CN(CCC3=c4ccccc4=N[C]3[C@@](C(=O)OC)(c3cc4c(cc3OC)N(C)[C@H]3[C@@](O)(C(N)=O)[C@H](O)[C@]5(CC)C=CCN6CC[C@]43[C@@H]65)C2)C1`, with 11.8%. The result for `O[C@H](c1cc(C(F)(F)F)nc2c(C(F)(F)F)cccc12)[C@H]1CCCCN1` reads 0.467% [at 23.2 µM]; that for `CN[C@@H]1C[C@H]2O[C@@](C)([C@H]1OC)n1c3ccccc3c3c4c(c5c6ccccc6n2c5c31)C(=O)N[C@H]4O`, 0.201%. For `Cc1nc2c(C#N)cccc2n1-c1ccc(C(=O)NC2CC2)s1`, the “activity change” value is 4.45%. Then `CO[C@H]1C=CC=C(C)C(=O)NC2=CC(=O)C(NCCN(C)C)=C(C[C@@H](C)C[C@H](OC)[C@@H](O)[C@@H](C)C=C(C)[C@@H]1OC(N)=O)C2=O`, with 111%; and `O=C(Nc1ccc([N+](=O)[O-])cc1Cl)c1cc(Cl)ccc1O`, with 78.1%.

The values are drawn from PubChem BioAssay AID743364 (National Center for Advancing Translational Sciences (NCATS), 2014).
